Laboratory results: the supplement of paper PMC10849652
Targets with a hit are over-represented here; the source holds about 7,900 in all. About 0.6% of all pairs of compound and target were hits.

Key:
Experiment in all cases: log2 fold change, soluble protein after heating vs DMSO (PISA); higher = thermal stabilisation; K562 cells, 10 uM, 30 min; active = over 0.2 and 3.5 SD of the protein, either way, in both replicates (recomputed)
[1] = compound: C1=CC=C(C=C1)[C@H](COC2=CC3=C(C=C2)NC(=O)N3)NC(=O)C4=CC=CN(C4=O)CC5=CC(=C(C=C5)F)F
Procedure, shortened: (§1)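 Soluble protein was defined as the supernatant after 21,000xg for 90 min. It came from K562 cells at 2×10^6 cells/mL given 10 μM compound for 30 min, heated in aliquots for 3 min across 48°C-58°C, pooled, and extracted in PBS with 0.5% NP-40 at 4°C, and was quantified by TMTpro 16plex LC-MS/MS with equalised channel sums. Thermal stability against control samples, from duplicates, is reported as log2 fold change.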

[2] = compound: CC1=C(SC2=C1C(=N[C@H](C3=NN=C(N32)C)CC(=O)N)C4=CC=C(C=C4)Cl)C
Procedure, shortened: as §1

[3] = compound: CC1=C2C(=CC=C1)N=C(N(C2=O)C3=CC=CC=C3C)CN4C=NC5=C(N=CN=C54)N
Procedure, shortened: as §1

[4] = compound: Cc1sc2c(c1C)C(c1ccc(Cl)cc1)=N[C@@H](CC(=O)OC(C)(C)C)c1nnc(C)n1-2
Procedure, shortened: as §1

[5] = compound: c1ccc([C@@H]2C[C@H]2NC2CCNCC2)cc1
Procedure, shortened: as §1

Measured: log2 fold change

NRGN (UniProt Q92686)
inactive: [1] 0.048

NMU (UniProt P48645)
Sequence of UniProt P48645 (P48645 whole entry, looked up): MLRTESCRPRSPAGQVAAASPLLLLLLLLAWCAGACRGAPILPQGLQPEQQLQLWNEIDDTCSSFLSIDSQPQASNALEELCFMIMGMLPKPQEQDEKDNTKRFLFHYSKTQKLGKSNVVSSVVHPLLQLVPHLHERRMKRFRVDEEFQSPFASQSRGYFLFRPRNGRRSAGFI
inactive: [1] -0.109 | [2] 0.008 | [3] -0.03 | [4] 0.066 | [5] -0.086

MORF4L2 (UniProt Q15014)
inactive: [1] 0.089 | [2] 0.001 | [3] -0.002 | [4] 0.028 | [5] 0.091

NELFB isoform 2 (UniProt Q8WX92)
Sequence of UniProt Q8WX92 (Q8WX92 whole entry, looked up): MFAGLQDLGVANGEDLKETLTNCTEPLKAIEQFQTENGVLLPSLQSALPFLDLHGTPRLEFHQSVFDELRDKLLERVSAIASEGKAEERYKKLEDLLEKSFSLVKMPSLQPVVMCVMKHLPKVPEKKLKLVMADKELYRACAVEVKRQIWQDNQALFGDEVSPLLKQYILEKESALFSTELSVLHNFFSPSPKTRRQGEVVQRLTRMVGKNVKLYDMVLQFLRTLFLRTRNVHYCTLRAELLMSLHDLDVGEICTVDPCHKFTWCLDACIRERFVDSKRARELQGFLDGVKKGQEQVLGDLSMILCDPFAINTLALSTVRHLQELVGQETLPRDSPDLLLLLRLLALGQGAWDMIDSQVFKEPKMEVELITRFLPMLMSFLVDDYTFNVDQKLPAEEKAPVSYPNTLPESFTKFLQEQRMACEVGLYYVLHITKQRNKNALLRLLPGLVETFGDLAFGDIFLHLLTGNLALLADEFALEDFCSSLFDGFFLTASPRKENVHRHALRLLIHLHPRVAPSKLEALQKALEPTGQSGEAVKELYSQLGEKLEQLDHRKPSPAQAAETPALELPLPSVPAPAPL
inactive: [1] -0.098 | [2] 0.12 | [3] 0.123 | [4] -0.05 | [5] -0.023

NOP53 (UniProt Q9NZM5)
inactive: [1] 0.103 | [2] -0.332 | [3] -0.415 | [4] 0.353 | [5] 0.097

NDUFB1 (UniProt O75438)
inactive: [1] -0.004 | [2] -0.059 | [3] -0.056 | [4] -0.138 | [5] 0.055

NOB1 (UniProt Q9ULX3)
Sequence of UniProt Q9ULX3 (Q9ULX3 whole entry, looked up): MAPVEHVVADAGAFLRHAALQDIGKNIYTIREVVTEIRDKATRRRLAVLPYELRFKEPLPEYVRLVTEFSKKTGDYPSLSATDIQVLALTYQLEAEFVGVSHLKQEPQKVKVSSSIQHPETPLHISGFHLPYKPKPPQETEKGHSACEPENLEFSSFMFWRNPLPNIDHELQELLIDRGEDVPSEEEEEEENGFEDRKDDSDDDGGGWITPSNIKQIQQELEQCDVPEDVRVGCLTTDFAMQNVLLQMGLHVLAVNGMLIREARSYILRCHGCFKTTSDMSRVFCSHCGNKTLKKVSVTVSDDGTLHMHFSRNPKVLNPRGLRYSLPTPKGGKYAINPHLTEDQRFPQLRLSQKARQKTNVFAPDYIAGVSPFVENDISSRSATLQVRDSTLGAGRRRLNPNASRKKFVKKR
inactive: [1] -0.048 | [2] -0.033 | [3] 0.048 | [4] 0.067 | [5] -0.06

NMT2 (UniProt O60551)
inactive: [1] -0.045 | [2] 0.053 | [3] 0.092 | [4] 0.026 | [5] -0.107

NCOA7 (UniProt Q8NI08)
inactive: [1] 0.03 | [2] 0.093 | [3] 0.036 | [4] 0.016 | [5] -0.058

OGFR (UniProt Q9NZT2)
Sequence of UniProt Q9NZT2 (Q9NZT2 whole entry, looked up): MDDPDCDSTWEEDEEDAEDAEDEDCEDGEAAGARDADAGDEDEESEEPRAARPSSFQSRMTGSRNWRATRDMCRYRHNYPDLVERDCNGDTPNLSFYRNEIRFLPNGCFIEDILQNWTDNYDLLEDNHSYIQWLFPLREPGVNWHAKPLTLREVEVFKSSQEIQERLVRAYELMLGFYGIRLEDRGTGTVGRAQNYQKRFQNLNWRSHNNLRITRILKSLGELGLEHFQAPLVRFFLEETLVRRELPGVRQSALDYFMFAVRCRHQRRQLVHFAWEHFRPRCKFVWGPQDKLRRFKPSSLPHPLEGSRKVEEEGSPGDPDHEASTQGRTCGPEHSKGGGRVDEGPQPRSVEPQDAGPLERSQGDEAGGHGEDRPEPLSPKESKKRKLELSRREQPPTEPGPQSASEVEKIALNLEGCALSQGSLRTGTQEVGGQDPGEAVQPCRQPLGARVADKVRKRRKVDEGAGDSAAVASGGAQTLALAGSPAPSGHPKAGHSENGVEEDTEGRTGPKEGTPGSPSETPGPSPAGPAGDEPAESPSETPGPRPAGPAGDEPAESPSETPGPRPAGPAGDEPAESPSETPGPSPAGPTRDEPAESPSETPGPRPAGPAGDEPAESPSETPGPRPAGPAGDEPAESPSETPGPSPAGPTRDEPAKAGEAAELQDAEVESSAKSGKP
inactive: [1] -0.016 | [2] -0.057 | [3] 0.016 | [4] 0.095 | [5] -0.046

MSTO1 (UniProt Q9BUK6)
Sequence of UniProt Q9BUK6 (Q9BUK6 whole entry, looked up): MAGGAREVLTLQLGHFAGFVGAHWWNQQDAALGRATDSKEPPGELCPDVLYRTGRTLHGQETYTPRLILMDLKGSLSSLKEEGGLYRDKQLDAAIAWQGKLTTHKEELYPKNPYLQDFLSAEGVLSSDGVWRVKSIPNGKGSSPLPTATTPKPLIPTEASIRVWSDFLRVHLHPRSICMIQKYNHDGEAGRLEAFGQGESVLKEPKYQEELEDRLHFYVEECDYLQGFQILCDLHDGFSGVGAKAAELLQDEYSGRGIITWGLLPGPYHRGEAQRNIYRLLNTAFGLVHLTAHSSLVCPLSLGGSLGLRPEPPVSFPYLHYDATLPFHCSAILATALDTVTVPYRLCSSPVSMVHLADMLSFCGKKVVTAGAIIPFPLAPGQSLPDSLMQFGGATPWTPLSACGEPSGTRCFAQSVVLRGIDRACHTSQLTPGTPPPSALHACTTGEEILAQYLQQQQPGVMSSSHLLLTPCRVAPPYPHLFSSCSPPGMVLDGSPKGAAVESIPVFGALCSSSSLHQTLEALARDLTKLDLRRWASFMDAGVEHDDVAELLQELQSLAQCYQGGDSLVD
inactive: [1] -0.041 | [2] 0.046 | [3] 0.002 | [4] -0.005 | [5] -0.071

MYSM1 (UniProt Q5VVJ2)
inactive: [1] 0.07

NFYC (UniProt Q13952)
inactive: [1] 0.002 | [2] 0.063 | [3] 0.036 | [4] 0.014 | [5] -0.014

MTMR14 (UniProt Q8NCE2)
Sequence of UniProt Q8NCE2 (Q8NCE2 whole entry, looked up): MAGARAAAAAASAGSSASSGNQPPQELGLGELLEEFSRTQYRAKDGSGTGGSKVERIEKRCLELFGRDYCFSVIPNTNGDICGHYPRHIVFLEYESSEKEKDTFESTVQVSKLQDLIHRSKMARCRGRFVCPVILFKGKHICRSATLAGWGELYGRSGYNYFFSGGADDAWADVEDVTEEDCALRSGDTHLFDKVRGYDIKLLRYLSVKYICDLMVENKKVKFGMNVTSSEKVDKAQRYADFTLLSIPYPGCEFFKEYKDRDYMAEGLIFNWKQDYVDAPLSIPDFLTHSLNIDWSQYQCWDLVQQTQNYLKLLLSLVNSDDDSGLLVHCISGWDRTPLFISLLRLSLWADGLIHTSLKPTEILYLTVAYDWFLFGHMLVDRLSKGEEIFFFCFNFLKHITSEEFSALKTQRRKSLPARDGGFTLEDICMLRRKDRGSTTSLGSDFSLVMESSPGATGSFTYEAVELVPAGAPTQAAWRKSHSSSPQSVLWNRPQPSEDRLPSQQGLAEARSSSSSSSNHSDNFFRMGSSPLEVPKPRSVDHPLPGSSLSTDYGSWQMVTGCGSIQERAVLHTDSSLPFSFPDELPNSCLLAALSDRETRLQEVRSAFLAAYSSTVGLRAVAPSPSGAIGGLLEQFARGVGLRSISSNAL
inactive: [1] 0.03 | [2] 0.047 | [3] 0.156 | [4] -0.011 | [5] 0.069

NDUFB8 (UniProt O95169)
inactive: [1] 0.049 | [2] 0.045 | [3] 0.02 | [4] -0.002 | [5] 0.089

NA (UniProt B2RBV5)
inactive: [1] 0.002

NCAPD2 (UniProt Q15021)
inactive: [1] -0.078 | [2] 0.04 | [3] 0.044 | [4] 0.016 | [5] 0.007

OTULIN (UniProt Q96BN8)
Sequence of UniProt Q96BN8 (Q96BN8 whole entry, looked up): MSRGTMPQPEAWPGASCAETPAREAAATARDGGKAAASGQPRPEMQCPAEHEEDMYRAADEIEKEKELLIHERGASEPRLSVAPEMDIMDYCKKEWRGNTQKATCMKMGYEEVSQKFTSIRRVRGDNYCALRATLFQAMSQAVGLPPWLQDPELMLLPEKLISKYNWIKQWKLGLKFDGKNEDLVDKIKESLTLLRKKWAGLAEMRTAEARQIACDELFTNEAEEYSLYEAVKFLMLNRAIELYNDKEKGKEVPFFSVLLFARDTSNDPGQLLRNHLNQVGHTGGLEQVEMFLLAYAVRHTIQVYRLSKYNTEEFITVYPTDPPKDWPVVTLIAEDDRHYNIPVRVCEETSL
inactive: [1] -0.07 | [2] -0.019 | [3] 0.124 | [4] 0.005 | [5] 0.005

NME7 (UniProt Q9Y5B8)
Sequence of UniProt Q9Y5B8 (Q9Y5B8 whole entry, looked up): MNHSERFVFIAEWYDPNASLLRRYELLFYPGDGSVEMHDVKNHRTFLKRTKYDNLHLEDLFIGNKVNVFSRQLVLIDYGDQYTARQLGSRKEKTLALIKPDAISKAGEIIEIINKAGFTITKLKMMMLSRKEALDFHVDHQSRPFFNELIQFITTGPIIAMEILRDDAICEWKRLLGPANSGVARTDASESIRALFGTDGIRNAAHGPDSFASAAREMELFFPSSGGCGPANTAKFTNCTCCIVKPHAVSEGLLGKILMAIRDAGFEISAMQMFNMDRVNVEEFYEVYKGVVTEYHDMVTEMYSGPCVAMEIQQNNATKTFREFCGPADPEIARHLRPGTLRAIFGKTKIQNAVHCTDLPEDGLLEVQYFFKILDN
inactive: [1] -0.112 | [2] 0.098 | [3] 0.175 | [4] 0.096 | [5] -0.038

NME2P1 (UniProt O60361)
Sequence of UniProt O60361 (O60361 whole entry, looked up): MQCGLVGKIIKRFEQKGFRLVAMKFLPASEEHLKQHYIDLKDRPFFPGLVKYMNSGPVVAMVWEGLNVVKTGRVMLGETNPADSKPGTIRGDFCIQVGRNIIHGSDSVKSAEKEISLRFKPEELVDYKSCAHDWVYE
inactive: [1] -0.171 | [2] 0.079 | [3] 0.063 | [4] 0.082 | [5] -0.004

NOP58 (UniProt Q9Y2X3)
Sequence of UniProt Q9Y2X3 (Q9Y2X3 whole entry, looked up): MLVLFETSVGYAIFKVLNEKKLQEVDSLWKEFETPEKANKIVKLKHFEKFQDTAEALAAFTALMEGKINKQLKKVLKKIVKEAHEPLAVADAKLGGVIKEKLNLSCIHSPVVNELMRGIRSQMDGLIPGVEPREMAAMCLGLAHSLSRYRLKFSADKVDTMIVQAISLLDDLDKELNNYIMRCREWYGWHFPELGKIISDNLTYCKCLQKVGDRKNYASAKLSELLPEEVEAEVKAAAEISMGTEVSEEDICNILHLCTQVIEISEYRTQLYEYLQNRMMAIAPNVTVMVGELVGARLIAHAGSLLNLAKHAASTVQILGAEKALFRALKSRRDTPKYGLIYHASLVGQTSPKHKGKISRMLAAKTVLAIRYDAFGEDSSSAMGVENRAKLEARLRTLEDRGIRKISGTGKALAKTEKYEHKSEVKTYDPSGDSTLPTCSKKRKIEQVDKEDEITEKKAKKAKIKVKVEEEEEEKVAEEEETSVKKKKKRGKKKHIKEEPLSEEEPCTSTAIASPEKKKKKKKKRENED
inactive: [1] 0.039 | [2] -0.151 | [3] -0.063 | [4] 0.068 | [5] 0.031

NAT14 (UniProt Q8WUY8)
Sequence of UniProt Q8WUY8 (Q8WUY8 whole entry, looked up): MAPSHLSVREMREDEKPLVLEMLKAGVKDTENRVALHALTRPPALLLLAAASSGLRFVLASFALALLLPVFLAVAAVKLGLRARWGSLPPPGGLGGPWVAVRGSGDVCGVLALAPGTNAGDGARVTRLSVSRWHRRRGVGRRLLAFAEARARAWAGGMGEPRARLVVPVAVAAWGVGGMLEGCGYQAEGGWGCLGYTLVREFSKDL
inactive: [1] -0.059 | [2] 0.055 | [3] -0.087 | [4] 0.043 | [5] -0.047

PAFAH2 (UniProt Q99487)
inactive: [1] -0.191 | [2] 0.016 | [3] 0.066 | [4] -0.117 | [5] -0.141

OVCA2 (UniProt Q8WZ82)
inactive: [1] -0.152

NANS (UniProt Q9NR45)
inactive: [1] -0.031 | [2] 0.065 | [3] 0.071 | [4] -0.015 | [5] -0.024

MSH6 (UniProt P52701)
inactive: [1] -0.24 | [2] 0.08 | [3] 0.127 | [4] -0.056 | [5] -0.008

NNMT (UniProt P40261)
Sequence of UniProt P40261 (P40261 whole entry, looked up): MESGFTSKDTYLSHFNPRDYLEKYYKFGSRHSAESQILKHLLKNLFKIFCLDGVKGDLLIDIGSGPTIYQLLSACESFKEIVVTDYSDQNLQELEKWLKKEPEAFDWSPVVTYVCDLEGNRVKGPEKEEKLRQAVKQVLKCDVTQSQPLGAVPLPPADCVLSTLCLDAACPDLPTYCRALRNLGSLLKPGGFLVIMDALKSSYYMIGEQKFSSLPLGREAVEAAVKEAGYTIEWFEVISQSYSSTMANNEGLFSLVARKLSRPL
inactive: [1] 0.021 | [2] 0.051 | [3] 0.078 | [4] -0.009 | [5] -0.055
